Source: PubChem BioAssay
Rows were chosen to be rich in hits. Some 3.6% of all compounds tested hit in one or more screens of this group.
NTMT1 inh: NTMT1 methyltransferase inhibition. NTMT1 MTase-Glo SAH luminescence, purified enzyme. AID 1645870. Potency, µM (series often up to 114 µM), most hits filed as inhibitors. 59,000 compounds, 2.5% hits. Q9BV86; further: nearly all actives have a fitted effect of over 65% in size
Target sequence (Q9BV86 whole entry, looked up): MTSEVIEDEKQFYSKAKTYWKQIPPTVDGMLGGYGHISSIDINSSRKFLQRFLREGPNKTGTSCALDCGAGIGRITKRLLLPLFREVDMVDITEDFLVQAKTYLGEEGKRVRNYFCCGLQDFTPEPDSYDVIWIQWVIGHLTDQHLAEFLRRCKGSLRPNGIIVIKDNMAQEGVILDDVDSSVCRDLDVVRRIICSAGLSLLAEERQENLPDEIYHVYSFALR
GALC G270D up: galactocerebrosidase G270D activity enhancement, cell-based. 45,000 compounds, 0.1% hits. AID 1159614. Potency, µM (highest dose often 57.5 µM), most hits filed as activators. 145M-Twi-hGALC-G270D cells (Twitcher mouse brain line with human GALC G270D), HMU-beta-Gal fluorescence, 48 h; further: nearly all actives have a fitted effect of over 65% in size
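Live 145M-Twi cells (Twitcher mouse brain-derived, GALC-null) stably expressing human GALC-G270D, with a wild-type GALC line, were compound-treated. Residual GALC activity was then read as fluorescence from 0.1 mM final HMU-β-gal at pH 5.2; higher signal means activation.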
GALK inhibitor: GALK (human) enzyme inhibition; P51570; recombinant GALK, Kinase-Glo ATP luminescence, 1 h; Potency, µM (titrated, usually from 57.5 µM), actives largely listed as inhibitors; 44,000 tested, under 10 active; AID 1347072
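5 nM GALK; 35 uM ATP; 100 uM D-galactose; 20 mM HEPES pH 8.0, 5 mM MgCl2, 60 mM NaCl, 1 mM DTT, 0.01% BSA; 1 h RT; Kinase-Glo Plus luminescence.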
B2AR arrestin ag: agonists recruiting beta-arrestin to human beta2-adrenergic receptor. P07550. HTLA Tango cells, beta-arrestin recruitment, luciferase luminescence, 18 h. Potency, µM (titrated, usually from 46.1 µM), actives largely listed as activators. 44,000 tested, under 10 active. AID 1347077
Target sequence (P07550 whole entry, looked up): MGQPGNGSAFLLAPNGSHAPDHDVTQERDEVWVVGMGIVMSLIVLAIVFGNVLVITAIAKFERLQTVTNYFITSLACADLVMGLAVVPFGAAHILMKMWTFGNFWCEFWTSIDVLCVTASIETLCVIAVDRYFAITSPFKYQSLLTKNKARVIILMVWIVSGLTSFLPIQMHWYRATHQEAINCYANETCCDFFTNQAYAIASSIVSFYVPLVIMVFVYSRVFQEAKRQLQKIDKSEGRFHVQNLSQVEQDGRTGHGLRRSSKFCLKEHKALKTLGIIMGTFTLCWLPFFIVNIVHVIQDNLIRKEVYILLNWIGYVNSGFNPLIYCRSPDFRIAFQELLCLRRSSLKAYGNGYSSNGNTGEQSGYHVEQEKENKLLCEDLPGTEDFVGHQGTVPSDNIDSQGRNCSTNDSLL
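First, Tango cells carrying beta2-AR and beta-arrestin fusions received compound up to 46 microM. After 18 hr at 37 degrees C, luciferase substrate was added for 15 minutes, then luminescence gave %Activity for curve fitting.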
DRV1 agonist: activates human resolvin D1 receptor GPR32. AID 1346428. 48,000 compounds, 2.5% hits. activation, % at 76.9 µM. CHO-K1 GPR32 beta-arrestin PathHunter luminescence, 90 min; zero percent set by DMSO-only wells;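 active means activation of at least 60% and not above a set upper limit, about 1 call in 100 departs from these limits; inconclusive means activation of 40% to 60%, or above that upper limit; inactive means activation under 40%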
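Step 1: seed CHO-K1 GPR32 beta-arrestin cells, 2,500/well, overnight at 37 °C. Step 2: add compounds, 90 min at 37 °C. Step 3: detection reagent, 1 h ambient, then luminescence.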
Numbers stand for hits; ! = not confirmed by another sample. Unless noted, the call rests on the fitted dose curve; in most records, active means well fitted curve in the direction sought with a large enough effect; inconclusive means small, poorly fitted or top-dose-only effect, or another doubt; inactive means no such curve, though single readings can be large; an effect the other way counts as inactive or inconclusive.

Results for Cc1ccc(NC(CNS(=O)(=O)c2ccc(Cl)cc2)c2ccccc2)cc1 (stereo not given) ?
NTMT1 inh: inactive; GALC G270D up: inactive; GALK inhibitor: inactive; B2AR arrestin ag: inactive; DRV1 agonist: inactive

Results for CN1CCc2cccc3c2[C@H]1Cc1ccc(O)c(O)c1-3 ?
NTMT1 inh: 22µM; GALC G270D up: inactive; DRV1 agonist: inactive

Results for COCC(=O)NCCc1nc2ccccc2n1CCOc1ccc(C)cc1 ?
NTMT1 inh: inactive

How did Cc1cncn1CCc1nc2c3ccccc3nc(SCC(=O)Nc3ccc(F)cc3)n2n1 do in these assays?
NTMT1 inh: inactive; GALC G270D up: inactive; GALK inhibitor: inactive; B2AR arrestin ag: inactive; DRV1 agonist: inactive

Results for CC[C@H]1OC(=O)[C@H](C)[C@@H](OC2C[C@@](C)(OC)[C@@H](O)[C@H](C)O2)[C@H](C)[C@@H](OC2O[C@H](C)C[C@H](NC)[C@H]2O)[C@](C)(O)C[C@@H](C)CN(C)[C@H](C)[C@@H](O)[C@]1(C)O (stereo not given in full) ?
NTMT1 inh: inactive

Results for CC1=C(C(=O)OC2CCCC2)C(c2cccc(Cl)c2Cl)CC(=O)N1 (stereo not given) ?
NTMT1 inh: inactive; GALC G270D up: inactive; GALK inhibitor: inactive; B2AR arrestin ag: inactive; DRV1 agonist: 83

What do the screens show for `O=C(NCCc1csc(-c2ccc(F)cc2)n1)c1cccc(F)c1`?
NTMT1 inh: inactive; GALC G270D up: inactive; GALK inhibitor: inactive; B2AR arrestin ag: inactive; DRV1 agonist: 66

How did Nc1ncnc2nc(-c3ccc(N4CCOCC4)nc3)cc(-c3cccc(Br)c3)c12 do in these assays?
NTMT1 inh: 1.12µM; DRV1 agonist: inactive

Results for CC1=C(C(=O)OC2CCCC2)C(c2c(Cl)cccc2Cl)CC(=O)N1 (stereo not given) ?
NTMT1 inh: inactive; GALC G270D up: inactive; GALK inhibitor: inactive; B2AR arrestin ag: inactive; DRV1 agonist: 82

What do the screens show for `COc1cc(CN2CCc3nc(Nc4ccc5c(c4)OCCO5)ncc3C2)cc(OC)c1OC`?
NTMT1 inh: inactive; GALC G270D up: inactive; GALK inhibitor: inactive; B2AR arrestin ag: inactive; DRV1 agonist: 97

Results for O=C(O)CCc1cc2ccoc2cc1O[C@@H]1O[C@H](CO[C@@H]2OC[C@](O)(CO)[C@H]2O)[C@@H](O)[C@H](O)[C@H]1O ?
NTMT1 inh: inactive

Results for Cc1ccc(S(=O)(=O)Nc2ccc3nc(-c4ccc(F)cc4)oc3c2)cc1 ?
NTMT1 inh: inactive; GALC G270D up: inactive; GALK inhibitor: inactive; B2AR arrestin ag: inactive; DRV1 agonist: 66.5

What do the screens show for `O=C(Cn1nc(-c2ccc(F)cc2)ccc1=O)NCCc1ccccc1`?
NTMT1 inh: 79.4µM

Results for CN1CCN(c2cccc(Nc3nn4c(=O)c5ccc(N(C)C)cc5nc4s3)c2)CC1 ?
NTMT1 inh: 50µM

Results for CCc1c(C)sc2c1CCN(Cc1cccc(OC)c1)C2c1ccccc1 (stereo not given) ?
NTMT1 inh: inactive; GALC G270D up: inactive; GALK inhibitor: inactive; B2AR arrestin ag: inactive; DRV1 agonist: 61

What do the screens show for `CN1CCN(Cc2ccc(-c3cnc4[nH]cc(-c5ccc6[nH]ccc6c5)c4c3)cc2)CC1`?
NTMT1 inh: 20µM

How did COC1=CC(=O)C=C(C)C12Oc1c(Cl)c(OC)cc(OC)c1C2=O (stereo not given) do in these assays?
NTMT1 inh: inactive

Results for CCn1cc(C(=O)N2CCN(c3cccc(C)c3C)CC2)c2cc(OC)c(OC)cc2c1=O ?
NTMT1 inh: inactive; GALC G270D up: inactive; GALK inhibitor: inactive; B2AR arrestin ag: inactive; DRV1 agonist: 76

What do the screens show for `CCc1cccc(NC(=O)Cn2c(=O)n(CC(=O)NCCc3ccccc3)c(=O)c3ccccc32)c1`?
NTMT1 inh: inactive; GALC G270D up: inactive; GALK inhibitor: inactive; B2AR arrestin ag: inactive; DRV1 agonist: 81.2

How did Cc1cccc(-c2nc(CCNC(=O)Cc3ccc(F)cc3)cs2)c1 do in these assays?
NTMT1 inh: inactive; GALC G270D up: inactive; GALK inhibitor: inactive; B2AR arrestin ag: inactive; DRV1 agonist: inactive

What do the screens show for `Nc1nccc(-c2c(-c3ccc(F)cc3)ncn2C2CCN(Cc3ccon3)CC2)n1`?
NTMT1 inh: inactive

Results for CC(C)(Sc1ccc(CCN(CCCCC2CCCCC2)C(=O)NC2CCCCC2)cc1)C(=O)O ?
NTMT1 inh: 32µM!; DRV1 agonist: inactive

How did COc1ccc(C2C=C(c3ccccc3)Nc3nc(NS(=O)(=O)c4ccc(C)cc4)nn32)cc1 (stereo not given) do in these assays?
NTMT1 inh: inconclusive; GALC G270D up: inactive; GALK inhibitor: inactive; B2AR arrestin ag: inactive; DRV1 agonist: inconclusive

How did Cc1oc2ncnc(N3CCCCC3)c2c1C(=O)Nc1cccc(F)c1 do in these assays?
NTMT1 inh: inactive; GALC G270D up: inactive; GALK inhibitor: inactive; B2AR arrestin ag: inactive; DRV1 agonist: inactive

Results for CC1(C)SCCN(S(=O)(=O)c2ccc(OCC#CCO)cc2)[C@H]1C(=O)NO ?
NTMT1 inh: inactive

How did Cc1ccc(S(=O)(=O)Nc2ccc(Br)cc2C(=O)Nc2nc(-c3ccccc3)cs2)cc1 do in these assays?
NTMT1 inh: inactive

Results for Cc1ccc(OCCn2c(CCNC(=O)Cc3cccc(F)c3)nc3ccccc32)cc1 ?
NTMT1 inh: inactive

Results for Cc1cc(N[S+](=O)([O-])c2ccc(NC(=O)Cc3ccc(C(F)(F)F)c(F)c3)cc2)no1 ?
NTMT1 inh: inactive

Results for Cc1cc(NC(=O)N(C)CCc2c(C)nn(C)c2C)ccc1Br ?
NTMT1 inh: inactive; GALC G270D up: inactive; GALK inhibitor: inactive; B2AR arrestin ag: inactive; DRV1 agonist: 64.7

What do the screens show for `O=C(Nc1ccc(F)cc1)Nc1ccc2snnc2c1`?
NTMT1 inh: inactive; GALC G270D up: inactive; GALK inhibitor: inactive; B2AR arrestin ag: inactive; DRV1 agonist: inactive

How did CC(C)c1ccc(Nc2cc(C(=O)NCCc3ccccc3)c3ccccc3n2)cc1 do in these assays?
NTMT1 inh: inactive; GALC G270D up: inactive; GALK inhibitor: inactive; B2AR arrestin ag: inactive; DRV1 agonist: 85

How did CN(C)c1ccc(CNc2nc(-c3ccccc3C(F)(F)F)nc3ccccc23)cc1 do in these assays?
NTMT1 inh: inactive

Results for Oc1c(I)cc(I)c2cccnc12 ?
NTMT1 inh: inactive; GALC G270D up: inactive; DRV1 agonist: inactive

What do the screens show for `COc1cccc(C(=O)Nc2nc(-c3nnn(-c4cc(C)ccc4C)c3C)ns2)c1`?
NTMT1 inh: inactive; GALC G270D up: inactive; GALK inhibitor: inactive; B2AR arrestin ag: inactive; DRV1 agonist: inactive

How did CCc1nnc2c(Nc3ccccc3Br)nc3ccccc3n12 do in these assays?
NTMT1 inh: inactive; GALC G270D up: inactive; GALK inhibitor: inactive; B2AR arrestin ag: inactive; DRV1 agonist: inactive

Results for C[N+](C)(CCOc1ccccc1)Cc1cccs1 ?
NTMT1 inh: 14.1µM; GALC G270D up: inactive; DRV1 agonist: inactive

What do the screens show for `CCC(=O)NC(c1cccs1)c1cc([N+](=O)[O-])c2cccnc2c1OC` (stereo not given)?
NTMT1 inh: 50µM!

What do the screens show for `Nc1cccc(OCCn2c(CCNC(=O)C3CCCCC3)nc3ccccc32)c1`?
NTMT1 inh: inactive
